Source: ChEMBL document CHEMBL4513216, “Probing the Open Global Health Chemical Diversity Library for Multistage-Active Starting Points for Next-Generation Antimalarials” (ACS Infect Dis, 2020)
In all, about 69,000 compounds went through this assay and about 8,600 (12%) showed an effect of 50% or more. For the sample, strong results were picked, then their nearest neighbours and some compounds at random.

Test system: Plasmodium berghei
Assay: Screen against P. berghei liver stage (PbLuc), transformed with Luciferase, at 10uM
Assay type: functional, HepG2
Conditions: tested at 10 uM

Compound | INHIBITION
O=C(c1cc(Cl)c[nH]1)N1CCN(CCc2ccccn2)CC1 | 9.79%
CCN(C(=O)CCOC)C(c1ccc(Cl)cc1)c1ccccn1 (configuration not stated) | 58.8%
O=c1[nH]cc(N2CCOCC2)c(=O)[nH]1 | -56.8%
N#Cc1c2n(c3c(=O)[nH]cnc13)CCCCC2 | 23.5%
O=C(NCc1ccon1)c1c(F)cc(Br)cc1F | -7.83%
Cc1cccc(CNC[C@H]2Cn3cc(-c4ccccc4)nc3CO2)n1 | -23.2%
CC(O)c1cccc(Nc2nc(NCCO)c3ccccc3n2)c1 (configuration not stated) | 44.9%
CN(C)CCN1CCO[C@@H]2CN(C(=O)Cc3ccsc3)CC[C@@H]2C1 | 51.2%
Cc1ccc(C(=O)N(CCC#N)Cc2ccccn2)cc1C | 5.48%
CC(C)n1ccnc1C1CCCN(c2nc3ccccc3s2)C1 (configuration not stated) | 61.2%
CN(Cc1nnc2n1CCC2)C(=O)c1ccc2c(c1)OCCCO2 | 26.4%
CCc1nc(C2CCCN2C(=O)CCCn2cncn2)no1 (configuration not stated) | -59.4%
Cn1ccc2cc(C(=O)NC3CCS(=O)(=O)C3)ccc21 (configuration not stated) | -42.5%
CC(C)N1CCO[C@H]2CN(Cc3cc[nH]n3)C[C@H]21 | 29.4%
c1cncc(CN2CCC(c3ccc4c(c3)OCO4)CC2)c1 | 6.4%
O=C(CNC(=O)c1ccc(Cl)cc1)Nc1nccs1 | 14.5%
COc1cc(N2CCC3(CCCN3Cc3ccn(C)n3)CC2)ncn1 | 21.7%
CCc1ccc(CN2CCNC(C(=O)N3CCN(C)CC3)C2)nc1 (configuration not stated) | -14.1%
CN(C)c1ccc(CN2C[C@@H]3CC[C@H]2CN(C2CCOCC2)C3)cn1 | 53.5%

Compound | INHIBITION
CCc1cc(C(=O)N[C@@H]2CC[C@@H](N3CCOCC3)[C@@H]2O)no1 | 10.9%
CCOCCn1c(=O)[nH]c2cc(C(=O)N(C)Cc3cnn(C)c3)ccc21 | 24.065%
CC(C(=O)N1CCCC1)n1nc(-c2cccs2)cc(N)c1=O (configuration not stated) | 11.8%
Cc1cc(CNC(=O)NCc2ccccc2N2CCOCC2)no1 | 52.4%
CN(CCC(=O)N1CCc2sccc2C1)Cc1cc(Br)cs1 | 19.2%
CCn1cnnc1CCNCc1c[nH]nc1-c1ccc(F)cc1 | -5.94%
Cc1nn(C)c2cnn(CCCNS(=O)(=O)Cc3ccccc3)c12 | 41.6%
O=C(O)c1ccccc1-c1ccc(CN2CCC(CO)C2)cn1 (configuration not stated) | 33.2%
Cc1cccc2c1N(C)C(=O)C21CC(=O)Nc2c1cnn2C(C)(C)C (configuration not stated) | -23.9%
Cc1ccc(CN(CCCN2CCOCC2)Cc2cnc(C)n2C)o1 | -11.7%
CC(=O)N1CCN(C(=O)CCCc2nnc(-c3ccccc3)o2)CC1 | 28.8%
O=C(Nc1cccs1)NC(CCCO)c1ccccc1 (configuration not stated) | 24.3%
CCN(CC(=O)Nc1cc(Cl)ccc1C)C(=O)c1cnccn1 | -25.9%
Cc1cccc(C(C)(C)NC(=O)CCS(C)(=O)=O)c1 | 51%
O=C(C1=CCCC1)N1CC[C@]2(C[C@H](OCc3cccnc3)CO2)C1 | 16.9%
CN1C[C@@H](O)[C@]2(CCN(C(=O)OCc3ccccc3)C2)S1(=O)=O | 1.8%
CN1CCOC[C@H]1c1nc(-c2ccncc2)c[nH]1 | 52%
O=C(CCc1ccsc1)Nc1cnccc1O | -3.43%
